# Measured values reported in PubChem BioAssay (EPA / NIEHS).
# Records with an inconclusive call do not appear. Active and inactive are the calls of the source. How the source made its calls, unless noted: active means hit-call score of the fitted dose curve at least 0.9, where 1 is the maximum; inactive means score below 0.9.
# How the values were obtained:
# [1] = Tanguay_ZF_120hpf_EDEM: Oregon State University Tanguay Lab 120 Hour Post-fertilization zebrafish Assay for Edema Malformation (AID 2284400)
# Summary of the method: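 Dechorionated Tropical 5D wild-type embryos, one per well, statically exposed from 6 to 120 hpf at 28C in 0.64% DMSO. Edema scored present/absent by brightfield microscopy at 120 hpf; dead embryos not scored; fit versus DMSO.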
# [2] = Tanguay_ZF_120hpf_BRN: Oregon State University Tanguay Lab 120 Hour Post-fertilization zebrafish Assay for Brain Region Malformation (AID 2284402)
# Summary of the method: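 Dechorionated wild-type Tropical 5D zebrafish embryos exposed statically from 6 to 120 hpf at 28C, one per well, 0.64% DMSO final. Brain malformation scored at 120 hpf by brightfield as present/absent; dead embryos not scored.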
# [3] = Tanguay_ZF_120hpf_TCHR: Oregon State University Tanguay Lab 120 Hour Post-fertilization zebrafish Assay for Touch Responsive (AID 2284403)
# Summary of the method: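 Dechorionated Tropical 5D wild-type zebrafish embryos, one per well from 6 hpf, were statically exposed to 120 hpf at 28 °C (0.64% DMSO). Touch response was scored present/absent at 120 hpf and not scored in dead larvae.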
# [4] = Tanguay_ZF_120hpf_ANY: Oregon State University Tanguay Lab 120 Hour Post-fertilization zebrafish Assay for Any Mortality and Malformation (AID 2284404)
# Summary of the method: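 Dechorionated Tropical 5D wild-type embryos, one per well from 6 hpf, static exposure in sealed, dark plates at 28C until 120 hpf, 0.64% DMSO final. Brightfield scoring of mortality and malformations as binary presence/absence, pooling 13 morphology endpoints.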
# [5] = CCTE_Padilla_ZF_Score.Craniofacial: CCTE's 144 Hour Post-fertilization zebrafish Assay Score for Craniofacial Malformation, Padilla Lab (AID 2284405)
# Summary of the method: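 Wild-type zebrafish embryos (with chorions), one per well in 10% Hanks', were dosed at 6–8 hpf in sealed plates and kept at 26C. They were rinsed at 5 dpf. At 6 dpf two blinded assessors scored craniofacial malformations by brightfield stereomicroscopy.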
# [6] = CCTE_Padilla_ZF_Score.Edema: CCTE's 144 Hour Post-fertilization zebrafish Assay Score for Edema Malformation, Padilla Lab (AID 2284406)
# Summary of the method: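 Wild-type zebrafish embryos, one per well in Hanks' solution, dosed at 6-8 hpf, sealed and reared at 26C on a 14:10 h cycle; rinsed on 5 dpf. At 6 dpf, blinded assessors scored edema by stereomicroscopy.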
# [7] = CCTE_Padilla_ZF_Score.Position: CCTE's 144 Hour Post-fertilization zebrafish Assay Score for Position, Padilla Lab (AID 2284409)
# Summary of the method: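 Wild-type zebrafish embryos (with chorions) exposed singly from 6–8 hpf in sealed wells of Hanks' solution at 26C, rinsed at 5 dpf. At 6 dpf, blinded assessors scored abnormal water-column position by brightfield stereomicroscopy, relative to DMSO.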
# [8] = CCTE_Padilla_ZF_Score.Living: CCTE's 144 Hour Post-fertilization zebrafish Assay Score for Viability, Padilla Lab (AID 2284410);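 further: larval death at 6 dpf judged by absent heartbeat or coagulation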
# Summary of the method: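 Wild-type zebrafish embryos were exposed singly from 6–8 hpf in sealed wells of Hanks' solution at 26C, then rinsed at 5 dpf. At 6 dpf, blinded assessors scored mortality (no heartbeat or coagulation) by stereomicroscopy, fitted against DMSO.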
# [9] = CCTE_Padilla_ZF_Score.General: CCTE's 144 Hour Post-fertilization zebrafish Assay Score for General Malformation, Padilla Lab (AID 2284411)
# Summary of the method: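 Wild-type zebrafish embryos were plated singly at 6-8 hpf in 10% Hanks' and exposed in sealed wells at 26C until rinsed on 5 dpf. At 6 dpf two blinded assessors scored mortality, hatching and malformations by stereomicroscopy; gain-of-signal versus DMSO.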
# [10] = test system: SRY-box transcription factor 2 (SOX2) Protein Expression, Deisenroth Lab, SOX2 (gene 6657); assay: CCTE_Deisenroth_DEVTOX-GLR_Endo_SOX2: CCTE's DevTox GLR-Endo Assay Evaluation of SRY-box transcription factor 2 (SOX2) Protein Expression, Deisenroth Lab (AID 2284412; active means hit-call score of the fitted dose curve at least 0.9, where 1 is the maximum)
# Summary of the method: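 RUES2-GLR human pluripotent cells were seeded 24 h, then differentiated 48 h with two chemical exposures 24 h apart. Cells were fixed, nuclei stained and imaged by high-content microscopy. Endpoint is %SOX2+ cells over cell count, minus 0.2% DMSO control; 10-point series 1 nM–200 uM.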
structure (smiles),measurement,setting,value
O=C(Cl)C(F)(F)C(F)(F)C(F)(F)C(=O)Cl,outcome,[1],inactive
same,outcome,[2],inactive
same,outcome,[3],inactive
same,AC50,[4],57.6 µM (active)
same,outcome,[5],inactive
same,outcome,[6],inactive
same,outcome,[7],inactive
same,outcome,[8],inactive
same,outcome,[9],inactive
O=S(=O)(O)CCC(F)(F)C(F)(F)C(F)(F)C(F)(F)C(F)(F)C(F)(F)F,outcome,[1],inactive
same,outcome,[2],inactive
same,outcome,[3],inactive
same,outcome,[4],inactive
same,outcome,[5],inactive
same,outcome,[6],inactive
same,outcome,[7],inactive
same,outcome,[8],inactive
same,outcome,[9],inactive
NCC(F)(F)C(F)(F)C(F)(F)C(F)(F)F,outcome,[1],inactive
same,outcome,[2],inactive
same,outcome,[3],inactive
same,outcome,[4],inactive
same,outcome,[5],inactive
same,outcome,[6],inactive
same,outcome,[7],inactive
same,outcome,[8],inactive
same,outcome,[9],inactive
FC(F)=C(F)C(F)(F)C(F)(F)C(F)(F)C(F)(F)C(F)(F)C(F)(F)F,outcome,[1],inactive
same,outcome,[2],inactive
same,outcome,[3],inactive
same,outcome,[4],inactive
same,outcome,[5],inactive
same,outcome,[6],inactive
same,outcome,[7],inactive
same,outcome,[8],inactive
same,outcome,[9],inactive
C[Si](C)(C)C(F)(F)C(F)(F)C(F)(F)F,outcome,[1],inactive
same,outcome,[2],inactive
same,outcome,[3],inactive
same,outcome,[4],inactive
same,outcome,[5],inactive
same,outcome,[6],inactive
same,outcome,[7],inactive
same,outcome,[8],inactive
same,outcome,[9],inactive
OCCC(F)(F)C(F)(F)C(F)(F)C(F)(F)F,outcome,[1],inactive
same,outcome,[2],inactive
same,outcome,[3],inactive
same,outcome,[4],inactive
same,outcome,[5],inactive
same,outcome,[6],inactive
same,outcome,[7],inactive
same,outcome,[8],inactive
same,outcome,[9],inactive
OC(O)(C(F)C(O)(O)C(F)(F)F)C(F)(F)F,AC50,[1],66.9 µM (active)
same,outcome,[2],inactive
same,outcome,[3],inactive
same,AC50,[4],40.5 µM (active)
same,AC50,[5],35.5 µM (active)
same,AC50,[6],31.3 µM (active)
same,AC50,[7],76.9 µM (active)
same,outcome,[8],inactive
same,AC50,[9],32.4 µM (active)
FC(F)C(F)(F)COCC1CO1 (centres undefined),outcome,[1],inactive
same,outcome,[2],inactive
same,outcome,[3],inactive
same,outcome,[4],inactive
same,AC50,[5],118 µM (active)
same,AC50,[6],29.5 µM (active)
same,outcome,[7],inactive
same,outcome,[8],inactive
same,AC50,[9],9.44 µM (active)
S=P(N1CC1)(N1CC1)N1CC1,outcome,[9],inactive
NC(=O)N1c2ccccc2C=Cc2ccccc21,AC50,[10],16.7 µM (active)
FC(F)(F)C(F)(F)C(F)(F)C(F)(F)C(F)(F)C(F)(F)I,outcome,[1],inactive
same,outcome,[2],inactive
same,outcome,[3],inactive
same,outcome,[4],inactive
same,outcome,[5],inactive
same,outcome,[6],inactive
same,outcome,[7],inactive
same,outcome,[8],inactive
same,outcome,[9],inactive
FC(F)(F)COC(OCC(F)(F)F)OCC(F)(F)F,outcome,[1],inactive
same,outcome,[2],inactive
same,outcome,[3],inactive
same,outcome,[4],inactive
same,outcome,[5],inactive
same,outcome,[6],inactive
same,outcome,[7],inactive
same,outcome,[8],inactive
same,outcome,[9],inactive
NNC(=O)c1ccncc1,outcome,[10],inactive
Nc1ccn([C@@H]2O[C@H](CO)[C@@H](O)[C@@H]2O)c(=O)n1,AC50,[10],4.66 µM (active)
